Compound activity as filed in PubChem.
Shown are actives, neighbours in structure and some others; about 2.5% of the full set was active somewhere.
WRN helicase inh: qHTS for Inhibitors of WRN Helicase. Bifunctional 3'-5' exonuclease/ATP-dependent helicase WRN (Homo sapiens), Q14191. WRN helicase unwinding, fluorescent forked duplex, kinetic. Potency, µM (top dose mostly 114 µM), for inactives: at the highest dose activity change, negative = inhibition, usual class: inhibitors. 0.46% of 360,000 active; note: % is set by controls: 0 for no effect and ±100 for the full control effect; nearly all actives have a fitted effect of over 55% in size
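WRN at 20 nM final preincubated with compound 15 min at room temperature; reaction started with 100 nM fluorophore/quencher forked duplex oligonucleotide and 2 mM ATP final. Unwinding followed kinetically by red fluorescence (ex 525, em 598 nm).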
POLB inh: qHTS Assay for Inhibitors of DNA Polymerase Beta | 1.3% of 340,000 active | AID 485314, 2010 | P06746 | Potency, µM (top dose mostly 114 µM), inactives show at the highest dose activity change, negative = inhibition, most hits filed as inhibitors | Pol beta primer extension/strand displacement, fluorescence kinetic; note: % is set by controls: 0 for no effect and ±100 for the full control effect
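Preincubation: enzyme (10 nM) with compound, 15 min, RT. Reaction: substrate added to 50 nM final. Reads: 0 and 10 min. Analysis: normalized, Hill fit.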
L3MBTL1 block: qHTS Assay for the Inhibitors of L3MBTL1. AlphaScreen L3MBTL1–H3K9me1 peptide binding. Potency, µM (top dose mostly 57.1 µM), inactives show at the top dose activity, negative = inhibition, hits mostly inhibitors. 0.66% of 230,000 active; note: % is set by controls: 0 for no effect and ±100 for the full control effect; nearly all actives have a fitted effect of over 60% in size
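AlphaScreen assay: L3MBTL1 (50 nM final) was preincubated 30 min at room temperature with biotinylated H3(1-15)K9me1 peptide (75 nM final), then 30 min with library compounds; streptavidin donor and nickel chelate acceptor beads (10 ug/mL final) added, 30 min dark.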
POLI inh: qHTS for Inhibitors of Polymerase Iota; Pol iota fluorescent replication assay, 10 min; Potency, µM (titrated, usually from 115 µM), for inactives: at the top dose activity, negative = inhibition, actives largely listed as inhibitors; AID 588590, 2011; 1% of 390,000 active; DNA polymerase iota (Homo sapiens), Q9UNA4
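Fluorescent replication assay read twice, at 0 min and 10 min after adding 50 nM (final) substrate. Enzyme (10 nM) and compounds were first incubated 15 min at room temperature; enzyme-free buffer wells were negative controls.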
Pol eta inh: qHTS for Inhibitors of Polymerase Eta; 1.2% of 390,000 active; Potency, µM (series often up to 114 µM), for inactives: top-dose activity change, negative = inhibition, hits mostly inhibitors; DNA polymerase eta (Homo sapiens), Q9Y253; recombinant Pol eta, fluorescent DNA replication assay; note: % is set by controls: 0 for no effect and ±100 for the full control effect
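Pol eta (10 nM) was preincubated with compounds for 15 min at room temperature, after which fluorescent replication substrate (50 nM final) was added to start the reaction. Fluorescence was read kinetically at 0 and 10 min.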
POLK inh: qHTS for Inhibitors of Polymerase Kappa; Potency, µM (series often up to 107 µM), without a hit: top-dose activity, negative = inhibition, actives largely listed as inhibitors; 0.53% of 400,000 active; DNA polymerase kappa (Homo sapiens), Q9UBT6; AID 588579, 2011; purified Pol kappa, fluorescent DNA synthesis assay, 10 min; note: % is set by controls: 0 for no effect and ±100 for the full control effect
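Here, compound and 10 nM enzyme are combined for 15 min at room temperature; adding 50 nM substrate (final) starts DNA synthesis, tracked by fluorescence at 0 and 10 min against buffer-only wells.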
Active calls of the source: *; ? = inconclusive; nt = not tested or not shown; [ ] = remark or other dose. Calls come from the whole dose curve; as a rule, active = well fitted curve in the direction sought with a large enough effect; inconclusive = small, poorly fitted or top-dose-only effect, or another doubt; inactive = no such curve, though single readings can be large; an effect the other way counts as inactive or inconclusive. Potency is the fitted concentration of half-maximal effect.

SMILES	WRN helicase inh	POLB inh	L3MBTL1 block	POLI inh	Pol eta inh	POLK inh
Cc1cc(C=C2C(=O)c3ccccc3C2=O)c(C)n1-c1cccc(C(=O)O)c1	-16.5%	?	nt	?	44.7µM*	?
Cc1ncc(CO)c(/C=N/NC(=S)Nc2cccc(Cl)c2)c1O	-6.2%	-4.3%	14.1µM*	?	-5.8%	-3.6%
O=C(Cn1ncc2c3ccccc3n(Cc3ccccc3)c2c1=O)NCc1cccs1	nt	2.7%	nt	40.4%	-8.7%	2.1%
CCOc1ccc(/C=C/C(=O)c2cc(Br)ccc(=O)c2O)cc1	?	?	-26.1%	?	?	?
CCS(=O)(=O)C1=NSC2=NC(=O)/C(=C\c3ccc(OC(=O)c4ccco4)cc3)C(=N)N21	-15.9%	-21.5%	nt	?	79.4µM*	3.5%
Cc1ccc2c(c1)C1OCCC1C1N2C(=O)C2C(C(=O)O)C3C=CC21O3 (stereo not drawn)	-13.9%	39.8µM*	nt	?	?	-29.7%
COc1cc(/C=C2/C=Cc3ccccc32)ccc1N(C)C	nt	nt	nt	70.8µM*	nt	?
O=C(Cc1n[nH]c(=O)[nH]c1=O)N/N=C/c1cccc(Cl)c1	-5.7%	-0.1%	-10.7%	89.1µM*	-15.3%	?
O=C(CN1CCOCC1)NN=Cc1ccc([N+](=O)[O-])o1	-6.2%	nt	nt	nt	nt	nt
COc1ccc(CC(=O)n2[nH]c(=O)ccc2=O)cc1OC	22.4µM*	-16.5%	3.0%	51.1%	-11.9%	-9.3%
Oc1ccc(CNc2ccccc2F)c2cccnc12	1.0%	5.3%	8.91µM*	4.0%	-14.9%	2.5%
O=C(OCc1cn(-c2ccc(Cl)cc2)nn1)c1ccccc1	-13.6%	-7.3%	0.7%	1.8%	-9.3%	-15.5%
CCOC(=O)CN1NC2(CCCCCC2)NC1=S	0.7%	16.3%	-4.5%	0.3%	-8.7%	-4.0%
Oc1ccccc1Nc1nc(NCC2CCCO2)c2ccccc2n1 (stereo not drawn)	-15.9%	-18.4%	-4.7%	-7.6%	-6.7%	-4.4%
CCc1ccccc1Nc1nn2c(=O)c3ccc(C(=O)NCc4ccc(C)cc4)cc3nc2s1	nt	-2.2%	nt	10.2%	-13.1%	-0.9%
CN1OC[C@@H]2CN(C(=O)C(C)(C)C)[C@H](c3cccc(Br)c3)C[C@@H]21	-6.0%	nt	nt	6.7%	-18.1%	1.9%
O=C(Cn1ncc2c3ccccc3n(Cc3cccc(Cl)c3)c2c1=O)Nc1ccc(F)cc1F	nt	22.4µM*	nt	?	?	?
Cc1ccc(-c2sc(-c3cccnc3)nc2CC(=O)O)cc1	-4.9%	-0.3%	nt	25.8%	-5.8%	-2.2%
O=C(O)c1ccc2c(c1)C(=O)N(CCc1ccccc1)C2=O	-0.1%	18.9%	-5.7%[2.29 µM]	24.4%	-23.6%	-12.8%
O=C(N/N=C/c1ccncc1)c1cc2ccccc2cc1O	-4.1%	-23.9%	nt	-2.8%	-14.4%	-5.2%
CCOC(=O)c1c(C)[nH]c(C)c1S(=O)(=O)N(C)CC(=O)Nc1cc(C)ccc1OC	-6.9%	?	nt	9.0%	-12.1%	-16.0%
COc1ccc(-c2noc(-c3ccccc3OCC(=O)Nc3ccc(C(C)=O)cc3)n2)cc1	nt	14.7%	nt	14.0%	-8.8%	7.2%
Cc1nn(-c2ccc(Cl)cc2)c(Cl)c1/C=N/NC(=O)c1ccc(NS(=O)(=O)c2cccs2)cc1	-21.4%	nt	nt	-3.6%	79.4µM*	-16.0%
COc1cc(/C=C2/CC/C(=C/c3ccc(O)c(OC)c3)C2=O)ccc1O	-34.0%	17.8µM*	-13.8%	39.8µM*	35.5µM*	?
CC(C)(C)c1nnc2sc(SCC(=O)c3ccccc3)nn2c1=O	10.9%	-0.9%	0.9%	5.2%	-10.0%	2.4%
